The record followed here is paper PMC7862700, “An all-to-all approach to the identification of sequence-specific readers for epigenetic DNA modifications on cytosine”.

What all share (assay): DAPPL (digital affinity profiling via proximity ligation, sequencing); 10 mM Tris-HCl pH 7.5, 50 mM NaCl, 1 mM DTT, 4% glycerol, room temperature, 30 min; GST-TFs on glutathione beads, 16-mer random dsDNA library, 0.1% formaldehyde crosslink after washing; high values mean tight binding
One experiment addresses T1, FEV (Homo sapiens, UniProt Q99581 1-238).
T1 sequence: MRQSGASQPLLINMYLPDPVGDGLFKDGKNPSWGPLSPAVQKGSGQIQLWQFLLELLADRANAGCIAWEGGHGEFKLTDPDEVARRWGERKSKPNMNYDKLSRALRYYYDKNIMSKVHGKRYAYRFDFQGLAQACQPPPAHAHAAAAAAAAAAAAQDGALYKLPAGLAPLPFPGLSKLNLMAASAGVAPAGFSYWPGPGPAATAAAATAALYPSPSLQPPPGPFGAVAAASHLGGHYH
The note with it: protein: recombinant; tags: N-terminal GST; dsDNA, one strand shown. A digest of the protocol: (§1)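 Pools were built from human transcription factors expressed in yeast as GST fusions, captured on glutathione beads and DNA-barcoded, along with a tag-only sample. Incubation with 200 nmole of a 16-mer random double-stranded DNA library lasted 30 min at room temperature in Tris/NaCl/DTT/glycerol buffer, and was followed by washing, 0.1% formaldehyde crosslinking, proximity ligation, PCR amplification and Illumina NextSeq500 sequencing. Binding signal is the quotient of each hexamer's read frequency for a factor and its frequency for the tag-only sample.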

The target in the next experiment is ETV5 (Homo sapiens, UniProt P41161 1-510). As to conditions: protein: recombinant; tags: N-terminal GST; dsDNA, one strand shown. A digest of the protocol:
as §1

For the next experiment, the target named is HSF1 (Homo sapiens, UniProt Q00613 1-529). The note with it: protein: recombinant; tags: N-terminal GST; chain copies: 3; dsDNA, one strand shown. A digest of the protocol:
as §1

For a further experiment, the target named is T2, SPIC (Homo sapiens, UniProt Q8N5J4 1-248).
T2 sequence: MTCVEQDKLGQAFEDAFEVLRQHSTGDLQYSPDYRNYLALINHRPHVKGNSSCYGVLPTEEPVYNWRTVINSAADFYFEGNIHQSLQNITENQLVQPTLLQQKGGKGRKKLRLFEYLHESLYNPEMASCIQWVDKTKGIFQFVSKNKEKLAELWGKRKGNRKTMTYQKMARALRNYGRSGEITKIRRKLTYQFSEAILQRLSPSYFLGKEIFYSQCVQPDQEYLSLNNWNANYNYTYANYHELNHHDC
As to conditions: protein: recombinant; tags: N-terminal GST; dsDNA, one strand shown. A digest of the protocol:
as §1

In a further experiment the target is ELF4 (Homo sapiens, UniProt Q99607 1-663). As to conditions: protein: recombinant; tags: N-terminal GST; dsDNA, one strand shown. A digest of the protocol:
as §1

The next experiment has as its target T3, ELK4 (Homo sapiens, UniProt P28324-2 1-405).
T3 sequence: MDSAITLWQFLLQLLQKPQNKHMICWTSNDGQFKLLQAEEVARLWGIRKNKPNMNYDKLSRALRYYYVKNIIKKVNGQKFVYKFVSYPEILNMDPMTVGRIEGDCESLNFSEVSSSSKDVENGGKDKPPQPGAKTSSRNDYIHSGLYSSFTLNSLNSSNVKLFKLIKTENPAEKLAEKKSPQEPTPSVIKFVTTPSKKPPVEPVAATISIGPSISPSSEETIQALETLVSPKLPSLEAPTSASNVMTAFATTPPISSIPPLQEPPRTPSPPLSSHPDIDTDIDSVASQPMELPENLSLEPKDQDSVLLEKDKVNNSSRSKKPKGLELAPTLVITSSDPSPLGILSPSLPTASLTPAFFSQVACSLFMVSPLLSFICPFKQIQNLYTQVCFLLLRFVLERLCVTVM
The note with it: protein: recombinant; tags: N-terminal GST; dsDNA, one strand shown. A digest of the protocol: as §1

For the next experiment, the target named is T4, ETV2 (Homo sapiens, UniProt O00321 1-342).
T4 sequence: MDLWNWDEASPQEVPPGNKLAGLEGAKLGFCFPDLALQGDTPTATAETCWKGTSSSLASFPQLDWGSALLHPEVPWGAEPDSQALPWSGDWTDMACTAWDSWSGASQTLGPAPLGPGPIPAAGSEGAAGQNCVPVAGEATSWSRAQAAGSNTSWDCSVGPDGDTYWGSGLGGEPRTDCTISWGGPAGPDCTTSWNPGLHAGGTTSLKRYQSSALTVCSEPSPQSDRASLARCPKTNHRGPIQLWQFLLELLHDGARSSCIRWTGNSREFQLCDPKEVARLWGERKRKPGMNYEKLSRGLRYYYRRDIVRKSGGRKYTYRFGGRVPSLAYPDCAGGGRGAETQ
As to conditions: protein: recombinant; tags: N-terminal GST; dsDNA, one strand shown. A digest of the protocol:
as §1

The target of the next experiment is T5, ELF3 (Homo sapiens, UniProt P78545 1-371).
T5 sequence: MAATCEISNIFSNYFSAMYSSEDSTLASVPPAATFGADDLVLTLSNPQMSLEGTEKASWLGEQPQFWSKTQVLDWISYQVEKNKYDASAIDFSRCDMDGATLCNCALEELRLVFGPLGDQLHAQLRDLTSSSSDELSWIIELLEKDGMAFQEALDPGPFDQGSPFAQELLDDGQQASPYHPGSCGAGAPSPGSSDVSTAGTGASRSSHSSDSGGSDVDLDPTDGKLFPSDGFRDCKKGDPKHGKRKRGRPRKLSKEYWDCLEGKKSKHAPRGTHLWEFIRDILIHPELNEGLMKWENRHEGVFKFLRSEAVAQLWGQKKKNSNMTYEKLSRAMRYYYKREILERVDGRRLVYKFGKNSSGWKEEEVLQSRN
As to conditions: protein: recombinant; tags: N-terminal GST; dsDNA, one strand shown. A digest of the protocol:
as §1

The target of a further experiment is CRX (Homo sapiens, UniProt O43186 1-299). As to conditions: protein: recombinant; tags: N-terminal GST; dsDNA, one strand shown. A digest of the protocol:
as §1

The next experiment concerns the target ETV1 (Homo sapiens, UniProt P50549 1-477). As to conditions: protein: recombinant; tags: N-terminal GST; dsDNA, one strand shown. A digest of the protocol: as §1

Chain of CRX (O43186 whole entry): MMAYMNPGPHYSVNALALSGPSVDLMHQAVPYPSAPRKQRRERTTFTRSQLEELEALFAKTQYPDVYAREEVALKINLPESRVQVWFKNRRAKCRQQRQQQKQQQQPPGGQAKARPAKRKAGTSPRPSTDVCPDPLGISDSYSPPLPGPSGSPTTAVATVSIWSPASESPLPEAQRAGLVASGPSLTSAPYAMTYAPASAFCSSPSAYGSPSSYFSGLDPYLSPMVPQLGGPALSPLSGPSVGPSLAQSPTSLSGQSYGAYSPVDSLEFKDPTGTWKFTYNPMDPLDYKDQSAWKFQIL
Chain of ETV5 (P41161 whole entry): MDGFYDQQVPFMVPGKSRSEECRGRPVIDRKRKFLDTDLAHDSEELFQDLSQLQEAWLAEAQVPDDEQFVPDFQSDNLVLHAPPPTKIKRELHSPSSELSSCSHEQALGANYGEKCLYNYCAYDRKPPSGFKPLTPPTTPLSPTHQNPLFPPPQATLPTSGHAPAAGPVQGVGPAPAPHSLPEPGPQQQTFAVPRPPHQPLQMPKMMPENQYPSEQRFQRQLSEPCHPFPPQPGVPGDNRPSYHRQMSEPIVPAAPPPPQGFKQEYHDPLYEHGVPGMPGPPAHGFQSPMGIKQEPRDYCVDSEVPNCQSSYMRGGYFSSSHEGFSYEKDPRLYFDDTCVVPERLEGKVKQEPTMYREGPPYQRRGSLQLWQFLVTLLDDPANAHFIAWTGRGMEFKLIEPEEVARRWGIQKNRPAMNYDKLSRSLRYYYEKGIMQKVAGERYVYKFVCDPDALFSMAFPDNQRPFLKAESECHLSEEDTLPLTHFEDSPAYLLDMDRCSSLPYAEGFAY
Chain of HSF1 (Q00613 whole entry): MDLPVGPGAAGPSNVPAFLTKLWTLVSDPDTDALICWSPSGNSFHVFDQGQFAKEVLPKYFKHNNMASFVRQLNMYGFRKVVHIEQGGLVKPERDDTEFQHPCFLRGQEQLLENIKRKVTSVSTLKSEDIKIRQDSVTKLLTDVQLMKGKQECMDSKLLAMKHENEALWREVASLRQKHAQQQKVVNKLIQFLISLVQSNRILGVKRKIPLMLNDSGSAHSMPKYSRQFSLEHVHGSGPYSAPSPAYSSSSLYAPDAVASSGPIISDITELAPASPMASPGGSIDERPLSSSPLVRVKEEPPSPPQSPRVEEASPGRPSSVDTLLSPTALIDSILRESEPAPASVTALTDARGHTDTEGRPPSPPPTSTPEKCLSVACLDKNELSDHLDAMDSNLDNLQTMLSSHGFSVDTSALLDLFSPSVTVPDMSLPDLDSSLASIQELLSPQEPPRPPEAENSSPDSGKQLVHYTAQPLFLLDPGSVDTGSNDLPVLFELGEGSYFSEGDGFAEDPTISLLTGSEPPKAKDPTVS
Chain of ETV1 (P50549 whole entry): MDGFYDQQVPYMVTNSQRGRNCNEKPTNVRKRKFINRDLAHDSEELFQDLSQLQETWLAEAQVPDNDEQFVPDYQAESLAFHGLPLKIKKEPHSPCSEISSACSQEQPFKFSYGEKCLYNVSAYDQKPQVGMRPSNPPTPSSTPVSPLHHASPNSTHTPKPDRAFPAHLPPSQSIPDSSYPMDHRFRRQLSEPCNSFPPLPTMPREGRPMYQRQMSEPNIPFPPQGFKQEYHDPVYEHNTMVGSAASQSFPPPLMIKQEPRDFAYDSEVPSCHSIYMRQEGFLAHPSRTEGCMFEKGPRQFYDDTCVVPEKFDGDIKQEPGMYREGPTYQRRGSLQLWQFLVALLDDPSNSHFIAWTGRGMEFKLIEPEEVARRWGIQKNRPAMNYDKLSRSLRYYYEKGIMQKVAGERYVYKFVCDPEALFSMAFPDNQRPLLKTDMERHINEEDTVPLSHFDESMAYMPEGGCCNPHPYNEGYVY
Chain of ELF4 (Q99607 whole entry): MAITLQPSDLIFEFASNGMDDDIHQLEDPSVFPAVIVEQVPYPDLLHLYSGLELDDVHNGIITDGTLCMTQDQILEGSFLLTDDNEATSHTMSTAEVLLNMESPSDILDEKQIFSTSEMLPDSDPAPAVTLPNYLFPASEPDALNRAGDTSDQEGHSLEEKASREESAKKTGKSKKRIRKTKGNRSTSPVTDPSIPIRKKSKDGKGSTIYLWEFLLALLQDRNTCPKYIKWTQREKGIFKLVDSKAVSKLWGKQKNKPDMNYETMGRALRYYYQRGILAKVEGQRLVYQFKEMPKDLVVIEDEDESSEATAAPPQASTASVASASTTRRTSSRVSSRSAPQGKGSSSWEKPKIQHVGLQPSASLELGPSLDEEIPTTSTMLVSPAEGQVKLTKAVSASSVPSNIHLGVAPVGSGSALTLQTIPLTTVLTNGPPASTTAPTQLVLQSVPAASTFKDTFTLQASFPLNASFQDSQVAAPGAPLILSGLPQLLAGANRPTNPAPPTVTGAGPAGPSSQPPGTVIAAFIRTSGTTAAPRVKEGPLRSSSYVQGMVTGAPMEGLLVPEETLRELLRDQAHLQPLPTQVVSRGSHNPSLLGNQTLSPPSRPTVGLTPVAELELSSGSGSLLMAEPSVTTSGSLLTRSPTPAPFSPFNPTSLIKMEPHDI

CTGCCT: the binding signal with FEV is 1.2 fold enrichment (6-mer frequency, TF over GST control); with ETV5, 1.18 fold enrichment (6-mer frequency, TF over GST control); with HSF1, 1.13 fold enrichment (6-mer frequency, TF over GST control); with SPIC, 1.07 fold enrichment (6-mer frequency, TF over GST control); in the experiment with ELF4 it was 1.21 fold enrichment (6-mer frequency, TF over GST control); with ELK4, 1.14 fold enrichment (6-mer frequency, TF over GST control). For the same sequence, the binding signal was 1.15 fold enrichment (6-mer frequency, TF over GST control) with ETV2; 1.17 fold enrichment (6-mer frequency, TF over GST control) with ELF3; 1.11 fold enrichment (6-mer frequency, TF over GST control) with CRX; 1.24 fold enrichment (6-mer frequency, TF over GST control) in the experiment with ETV1.
In the case of CTGGAT, the binding signal in the experiment with FEV was 1.38 fold enrichment (6-mer frequency, TF over GST control); with ETV5 it was 1.4 fold enrichment (6-mer frequency, TF over GST control); with HSF1 it was 2.19 fold enrichment (6-mer frequency, TF over GST control); in the experiment with SPIC, 1.34 fold enrichment (6-mer frequency, TF over GST control); in the experiment with ELF4, 1.35 fold enrichment (6-mer frequency, TF over GST control); in the experiment with ELK4 it was 1.35 fold enrichment (6-mer frequency, TF over GST control). The binding signal with ETV2 was 1.41 fold enrichment (6-mer frequency, TF over GST control); in the experiment with ELF3, 1.41 fold enrichment (6-mer frequency, TF over GST control); with CRX, 2.05 fold enrichment (6-mer frequency, TF over GST control); in the experiment with ETV1, 1.47 fold enrichment (6-mer frequency, TF over GST control).
With CTAATA, the binding signal with FEV was 1.16 fold enrichment (6-mer frequency, TF over GST control); with ETV5 it was 1.21 fold enrichment (6-mer frequency, TF over GST control); with HSF1 it was 1.55 fold enrichment (6-mer frequency, TF over GST control); in the experiment with SPIC, 1.29 fold enrichment (6-mer frequency, TF over GST control); with ELF4, 1.18 fold enrichment (6-mer frequency, TF over GST control); with ELK4, 1.1 fold enrichment (6-mer frequency, TF over GST control). In addition, the binding signal is 1.24 fold enrichment (6-mer frequency, TF over GST control) with ETV2; 1.16 fold enrichment (6-mer frequency, TF over GST control) in the experiment with ELF3; 2.09 fold enrichment (6-mer frequency, TF over GST control) in the experiment with CRX; 1.22 fold enrichment (6-mer frequency, TF over GST control) with ETV1.
Regarding CCCCAA, the binding signal with FEV is 1.16 fold enrichment (6-mer frequency, TF over GST control); in the experiment with ETV5, 1.12 fold enrichment (6-mer frequency, TF over GST control); with HSF1, 1.06 fold enrichment (6-mer frequency, TF over GST control); with SPIC it was 1.06 fold enrichment (6-mer frequency, TF over GST control); with ELF4 it was 1.21 fold enrichment (6-mer frequency, TF over GST control); with ELK4 it was 1.16 fold enrichment (6-mer frequency, TF over GST control). For the same sequence, the binding signal with ETV2 was 1.15 fold enrichment (6-mer frequency, TF over GST control); in the experiment with ELF3, 1.24 fold enrichment (6-mer frequency, TF over GST control); in the experiment with CRX, 1.05 fold enrichment (6-mer frequency, TF over GST control); with ETV1, 1.15 fold enrichment (6-mer frequency, TF over GST control).
For the sequence CTATTC, the binding signal with FEV was 1.28 fold enrichment (6-mer frequency, TF over GST control); with ETV5 it was 1.35 fold enrichment (6-mer frequency, TF over GST control); in the experiment with HSF1, 1.57 fold enrichment (6-mer frequency, TF over GST control); with SPIC it was 1.49 fold enrichment (6-mer frequency, TF over GST control); with ELF4 it was 1.26 fold enrichment (6-mer frequency, TF over GST control); with ELK4 it was 1.32 fold enrichment (6-mer frequency, TF over GST control). Further, the binding signal in the experiment with ETV2 is 1.37 fold enrichment (6-mer frequency, TF over GST control); with ELF3, 1.38 fold enrichment (6-mer frequency, TF over GST control); with CRX, 1.16 fold enrichment (6-mer frequency, TF over GST control); with ETV1, 1.28 fold enrichment (6-mer frequency, TF over GST control).
For TTAGCA, the binding signal with FEV is 1.23 fold enrichment (6-mer frequency, TF over GST control); with ETV5, 1.15 fold enrichment (6-mer frequency, TF over GST control); with HSF1, 1.7 fold enrichment (6-mer frequency, TF over GST control); in the experiment with SPIC, 1.22 fold enrichment (6-mer frequency, TF over GST control); with ELF4 it was 1.33 fold enrichment (6-mer frequency, TF over GST control); with ELK4, 1.33 fold enrichment (6-mer frequency, TF over GST control). For the same sequence, the binding signal with ETV2 was 1.27 fold enrichment (6-mer frequency, TF over GST control); in the experiment with ELF3, 1.3 fold enrichment (6-mer frequency, TF over GST control); with CRX it was 2.38 fold enrichment (6-mer frequency, TF over GST control); in the experiment with ETV1, 1.32 fold enrichment (6-mer frequency, TF over GST control).
CTTCCA: the binding signal is 1.43 fold enrichment (6-mer frequency, TF over GST control) with FEV; 1.46 fold enrichment (6-mer frequency, TF over GST control) with ETV5; 2.18 fold enrichment (6-mer frequency, TF over GST control) in the experiment with HSF1; 1.44 fold enrichment (6-mer frequency, TF over GST control) with SPIC; 1.33 fold enrichment (6-mer frequency, TF over GST control) in the experiment with ELF4; 1.45 fold enrichment (6-mer frequency, TF over GST control) in the experiment with ELK4. The binding signal in the experiment with ETV2 was 1.37 fold enrichment (6-mer frequency, TF over GST control); with ELF3, 1.49 fold enrichment (6-mer frequency, TF over GST control); with CRX, 1.42 fold enrichment (6-mer frequency, TF over GST control); with ETV1, 1.48 fold enrichment (6-mer frequency, TF over GST control).
Turning to CCATAA, the binding signal in the experiment with FEV is 1.11 fold enrichment (6-mer frequency, TF over GST control); with ETV5, 1.12 fold enrichment (6-mer frequency, TF over GST control); with HSF1, 1.29 fold enrichment (6-mer frequency, TF over GST control); with SPIC it was 1.33 fold enrichment (6-mer frequency, TF over GST control); with ELF4, 1.19 fold enrichment (6-mer frequency, TF over GST control); with ELK4 it was 1.11 fold enrichment (6-mer frequency, TF over GST control). Besides, the binding signal is 1.24 fold enrichment (6-mer frequency, TF over GST control) in the experiment with ETV2; 1.07 fold enrichment (6-mer frequency, TF over GST control) in the experiment with ELF3; 1.64 fold enrichment (6-mer frequency, TF over GST control) in the experiment with CRX; 1.23 fold enrichment (6-mer frequency, TF over GST control) in the experiment with ETV1.
